# Assay outcomes deposited in PubChem BioAssay by National Center for Advancing Translational Sciences (NCATS).
# p53 reactivation: re-activators of mutant p53. H1299 p53-A138V BP100-luciferase reporter, luminescence, 24 h. Potency, µM (doses to about 92.2 µM), without a hit: at the top dose activity change, positive = activation, usual class: activators. 0.063% of 320,000 active; further: potency means the concentration at half of the fitted maximal effect; % of control where 0% means no effect; nearly all actives have a fitted effect of over 45% in size
#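 p53-null H1299 cells stably carrying temperature-sensitive p53-A138V and a BP100-luciferase reporter were pinned with compounds (4-point, 1:5 series) and held 24 hrs at 37 deg C. Luminescence was read 10 min after detection reagent.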
# Gal4-VP16 FLuc: Gal4-VP16 reporter inhibition counter-screen; Potency, µM (top dose mostly 53.6 µM), for inactives: at the top dose activity, negative = inhibition, usual class: inhibitors; 3.5% of 310,000 active; Drosophila S2 Gal4-VP16 UAS-luciferase, luminescence, 20 h;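 further: Gal4-VP16 expression switched on by copper sulfate through the metallothionein promoter; potency means the concentration at half of the fitted maximal effect; on the % scale 0 is the no-effect control and ±100 the full control effect; nearly all actives have a fitted effect of over 50% in size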
# BRCA1 expr up: increases BRCA1 expression. 1.1% of 380,000 active. Potency, µM (highest dose often 46.1 µM), inactives show at the highest dose activation, most hits filed as activators. MCF7-BRCA1-FFLuc reporter, luminescence, 48 h; response scale: scaled: vehicle 0%, 10 µM genistein 100%. AID 624202; further: potency means the concentration at half of the fitted maximal effect; nearly all actives have a fitted effect of over 80% in size
#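 Luminescence from a BRCA1-driven firefly luciferase in MCF7 cells was read after 48 h compound exposure at 37 C. Data normalized against DMSO and a 10microM genistein activation control, then curve-fitted across the titration.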
# ELG1 repair inh: ELG1-dependent DNA repair inhibition; HEK293T ELG1-luciferase reporter, luminescence, 16 h; DNA damage induced by 5-fluorouridine; Potency, µM (titrated, usually from 46.1 µM), for the others: at the highest dose activity change, negative = inhibition, hits mostly inhibitors; 2.3% of 330,000 active; AID 504467; further: potency means the concentration at half of the fitted maximal effect; on the % scale 0 is the no-effect control and ±100 the full control effect; nearly all actives have a fitted effect of over 55% in size
#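 Quantitative HTS, concentration-response format. 2,000 cells/well co-treated with 5-fluorouridine and compound, 16 hr in 5% CO2 at 37 °C; ONE-Glo luminescence read after 30 min.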
# RORg inh: inhibitors of mouse ROR gamma transcriptional activity. P51450. Drosophila S2 Gal4-RORgamma UAS-luciferase reporter, 20 h. Potency, µM (top dose mostly 53.6 µM), inactives show at the highest dose activity change, negative = inhibition, most hits filed as inhibitors. 5.4% of 310,000 active. AID 2551; further: potency means the concentration at half of the fitted maximal effect; on the % scale 0 is the no-effect control and ±100 the full control effect; nearly all actives have a fitted effect of over 60% in size
# Target sequence (P51450 whole entry, looked up, the tested form may be a part): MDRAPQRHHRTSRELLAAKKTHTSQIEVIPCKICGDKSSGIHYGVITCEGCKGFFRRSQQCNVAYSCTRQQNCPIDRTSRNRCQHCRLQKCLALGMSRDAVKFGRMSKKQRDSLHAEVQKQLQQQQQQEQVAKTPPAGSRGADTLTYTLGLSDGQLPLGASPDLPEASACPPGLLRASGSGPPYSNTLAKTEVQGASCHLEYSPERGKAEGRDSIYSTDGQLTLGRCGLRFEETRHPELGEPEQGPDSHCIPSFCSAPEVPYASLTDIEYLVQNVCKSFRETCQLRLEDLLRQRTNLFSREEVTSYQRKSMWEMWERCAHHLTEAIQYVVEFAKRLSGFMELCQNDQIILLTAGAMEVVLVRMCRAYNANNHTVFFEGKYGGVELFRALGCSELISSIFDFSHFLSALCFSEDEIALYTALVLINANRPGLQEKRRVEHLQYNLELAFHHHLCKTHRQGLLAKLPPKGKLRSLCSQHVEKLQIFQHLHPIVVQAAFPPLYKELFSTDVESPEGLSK
#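 Drosophila S2 cells stably expressing Gal4-DBD/mouse RORγ fusion under metallothionein promoter plus UAS-luciferase; compound 1 h, then 700 uM CuSO4 induction for 20 h at ambient temperature; inhibition read as reduced luminescence.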
# Giardia killer: Giardia lamblia killing | Giardia lamblia trophozoite viability | activity change, % at 7.66 µM, hits read low | 0.15% of 340,000 active | AID 540267; in the data active means activity change below about -80%; inconclusive means between about -30% and that limit;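 further: parasites exposed to compound for two days anaerobically before the ATP read; on the % scale 0 is the no-effect control and ±100 the full control effect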
#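 Luminescence from cellular ATP indicates surviving trophozoites (100 cells/well) following 48 hrs anaerobic compound treatment at 37 deg C; signal develops 15-30 min at room temperature.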
# * = called active by the depositor; ? = inconclusive; · = no result shown; [ ] = remark or other dose. Rows were chosen to be rich in hits. Some 7.6% of all compounds tested hit in one or more screens of this group. Unless noted, the call rests on the fitted dose curve; in most records, active means well fitted curve in the direction sought with a large enough effect; inconclusive means small, poorly fitted or top-dose-only effect, or another doubt; inactive means no such curve, though single readings can be large; an effect the other way counts as inactive or inconclusive.
SMILES,p53 reactivation,Gal4-VP16 FLuc,BRCA1 expr up,ELG1 repair inh,RORg inh,Giardia killer
N/N=C(\Cc1cscn1)c1ccc(O)cc1O,-7%,-9%,0%,23µM*,11%,10
CCOC(=O)C1=C(C)NC(SCC(N)=O)=C(C#N)C1c1ccccc1 (configuration not stated),-2%,-9%,-25%,-9%,-35%,13
Cc1cc(Cl)cc(C)c1OCCCCCn1ccnc1,-69%,18µM*,-22%,-16%,?,1
Cc1cc(C)c(NC(=O)CCCN2CCCC2)c(C)c1,-2%,3%,-4%,14%,-18%,-15
Nn1c(Cc2cccc3ccccc23)nnc1SCC(=O)NC1CCS(=O)(=O)C1 (configuration not stated),1%,-6%,52%,-3%,?,-8
CCn1c(SCC(=O)NCc2ccco2)nnc1-c1cccs1,1%,?,4%,0%,11µM*,4
COCC(C)n1c(C)cc(C(=O)COc2ccc(N(C)S(=O)(=O)c3ccc(NC(C)=O)cc3)cc2)c1C (configuration not stated),-10%,·,-36%,4.1µM*,·,12
CNC(=O)/C=C/c1cc(C(=O)c2ccc(Cl)cc2Cl)cn1C,1%,-1%,-29%,-5%,0%,20
CCOC(=O)N1CCN(C(=O)c2cccc(-n3c(=S)[nH]c4cc(Cl)ccc4c3=O)c2)CC1,-4%,-9%,1%,?,11µM*,4
COC(=O)C1=C(C)N(C)C(=S)NC1c1ccc(Cl)cc1 (configuration not stated),-9%,11µM*,1%,-1%,7.9µM*,1
Cc1ccc(Oc2cc(C#N)c(C#N)cc2-n2nnc3ccccc32)cc1C,-6%,2%,-3%,-2%,-4%,-14
O=[N+]([O-])c1ccc(C2OCCO2)cc1CS(=O)(=O)c1ccccc1,0%,30%,-9%,10%,5%,2
CN(CC(=O)Nc1c(Cl)cccc1Cl)C(=O)CCC1CCCC1,-5%,11µM*,1%,?,-56%,17
Cc1ccc(O)c(CN(C)Cc2cc(C)ccc2O)c1,·,·,47%,·,·,3
O=C(c1noc2c1CCCC2)N1CCN(Cc2ccccc2)CC1,?,4%,21%,20%,?,5
COc1ccc(Nc2nc(C)c(C(C)=O)s2)cc1,·,·,13µM*,·,·,·
CC(C(=O)Nc1ccc(O)cc1)c1cccc(C(=O)c2ccccc2)c1 (configuration not stated),0%,?,-52%,16µM*,32%,14
CCN1C(=O)c2ccccc2S(=O)(=O)c2ccc(C(=O)NCC(OC)OC)cc21,-4%,-3%,-2%,12%,-10%,8
COC(=O)c1[nH]c2ccc(Br)cc2c1NC(=O)CN1CCCc2ccccc21,0%,0%,-71%,8.2µM*,41%,-24
COc1ccc(-c2nc(-c3cccc(C)c3)no2)cc1OC,?,?,?,?,?,-11
CCN(CC)C(=O)COc1coc(CN2CCN(c3cccc(Cl)c3)CC2)cc1=O,-2%,-1%,3%,-1%,9%,-15
Cc1cc(C)n(C(=O)c2c([N+](=O)[O-])c(C)nn2C)n1,5%,-13%,1%,10%,26%,-9
CCOC(=O)[C@@H]1[C@H]2COc3cc(OC)ccc3[C@@H]2N2C(=O)N(c3ccc(C)cc3)C(=O)[C@]12C,·,·,21%,·,·,10
C=CC(=O)N=c1sc2ccccc2n1-c1ccccc1,-14%,?,-77%,-8%,10µM*,13
O=[N+]([O-])c1cc(Br)c(Nc2ccccc2)c([N+](=O)[O-])c1,-12%,13µM*,-89%,-13%,?,11
SMILES,p53 reactivation,Gal4-VP16 FLuc,BRCA1 expr up,ELG1 repair inh,RORg inh,Giardia killer
CCc1nc(N2CCN(C(=O)c3ccco3)CC2)c2c3c(sc2n1)CCCC3,-5%,-13%,-18%,?,-12%,-14
CC1(NC(=O)C2CCCCC2)CCS(=O)(=O)C1 (configuration not stated),4%,9%,-8%,19%,8%,15
CC(C)C(C(=O)O)N1CCS(=O)(=O)CC1 (configuration not stated),-2%,2%,0%,9%,-5%,-1
Cc1ccc(C(=O)Nc2cccc(S(=O)(=O)N3CCCCC3)c2)cc1[N+](=O)[O-],-5%,·,-45%,11µM*,·,-6
CC(C)(C)c1nnc(NC(=O)c2cccs2)s1,10%,?,?,?,18µM*,-4
O=C(/C=C/c1cccc([N+](=O)[O-])c1)NCc1cccnc1,-3%,-2%,-19%,9%,15%,33
CCN(CC)S(=O)(=O)c1ccc2nc(NC(=O)c3cccs3)sc2c1,?,-3%,65%,?,-39%,-1
CC1=C(C(=O)OC(C)C)C(c2ccccc2)NC(=S)N1C (configuration not stated),-8%,?,-28%,-4%,14µM*,9
O=C(CN(CCN1CCOCC1)C(=O)Cn1nnc(-c2ccc(F)cc2)n1)NC1CCCCC1,-12%,-3%,0%,0%,8%,-21
C/C(=N/NC(=O)c1ccc(C)s1)c1cccc(NC(=O)COc2ccc(Cl)cc2C)c1,2%,-6%,0%,1%,6%,-1
Cc1cc(C)n(-c2ccc(C(=O)OC(C)C)cc2)n1,9%,4%,0%,14%,0%,16
CC(C)(C)NC(=O)CSc1nc2ccc(NC(=O)CSc3nnc(N)s3)cc2s1,-21%,?,-23%,16µM*,26%,7
COc1ccc(-c2cn3cc(C(=O)NN)ccc3n2)cc1,-8%,10µM*,32%,?,?,-9
CCCn1nnc(NC(=S)NC(=O)c2ccc(-c3ccc(Br)cc3)o2)n1,13%,2.5µM*,-1%,-6%,0.79µM*,-10
CCCc1cc(=O)n(-c2nc3ccccc3s2)[nH]1,10%,0%,6%,21µM*,?,-5
O=C(Nc1ccc(O)cc1)c1ccc(NC(=O)C2CCCO2)cc1 (configuration not stated),11%,2%,15%,?,-40%,29
